Common to all, as to experiment: protein-binding microarray (PBM); PBM: ~300 nM protein, 6 mM HEPES pH 7.8, 80 mM KCl, 0.5 mM EDTA, 0.5 mM EGTA, 6% glycerol, 35 ng/ul poly-dIdC, 1% milk, 1 h, room temperature; Ap Aiptasia and Nv Nematostella (sea anemones) / Co Capsaspora / Aq Amphimedon (sponge) / Dm Drosophila / Hu human; RHD is the Rel homology domain; high values mean tight binding
What all share (settings): dsDNA, one strand shown

The target in assay [1] is T1, GST-Ap-NF-kB RHD (Exaiptasia pallida (Aiptasia), UniProt A0A913YAJ5 2-422).
T1 sequence: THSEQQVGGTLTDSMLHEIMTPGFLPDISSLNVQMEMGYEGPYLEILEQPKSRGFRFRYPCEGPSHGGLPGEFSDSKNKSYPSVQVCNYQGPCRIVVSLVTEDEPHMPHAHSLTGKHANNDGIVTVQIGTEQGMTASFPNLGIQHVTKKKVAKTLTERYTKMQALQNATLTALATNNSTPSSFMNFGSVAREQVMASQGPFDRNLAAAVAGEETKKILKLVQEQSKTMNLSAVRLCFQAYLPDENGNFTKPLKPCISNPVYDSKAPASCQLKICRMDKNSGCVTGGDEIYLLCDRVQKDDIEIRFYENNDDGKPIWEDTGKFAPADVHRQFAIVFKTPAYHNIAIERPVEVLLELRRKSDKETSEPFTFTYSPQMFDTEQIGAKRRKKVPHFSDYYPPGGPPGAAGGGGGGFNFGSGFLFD

Assay [2] deals with T2, GST-Nv-NF-kB (Cys allele) (Nematostella vectensis, UniProt E5G601 2-411).
T2 sequence: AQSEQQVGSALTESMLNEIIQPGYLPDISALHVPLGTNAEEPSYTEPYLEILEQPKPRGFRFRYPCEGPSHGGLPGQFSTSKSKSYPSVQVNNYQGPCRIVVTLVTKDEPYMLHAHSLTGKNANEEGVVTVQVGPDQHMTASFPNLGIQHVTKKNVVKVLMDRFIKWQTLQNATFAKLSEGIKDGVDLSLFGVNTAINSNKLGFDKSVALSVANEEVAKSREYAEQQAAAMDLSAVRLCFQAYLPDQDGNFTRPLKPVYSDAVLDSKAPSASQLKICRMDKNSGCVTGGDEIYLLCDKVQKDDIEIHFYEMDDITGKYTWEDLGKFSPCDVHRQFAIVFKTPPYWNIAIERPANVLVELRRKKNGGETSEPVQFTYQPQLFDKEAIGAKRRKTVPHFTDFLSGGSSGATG

Assay [3] has as its target T3, GST-Nv-NF-kB (Ser allele) (Nematostella vectensis, UniProt A7UNT2 2-411).
T3 sequence: T2 sequence with Q21R, C66S, S207N, E215Q, V217A, E225K, A268E, D399E

The target in assay [4] is T4, GST-Co-NF-kB (Capsaspora owczarzaki, UniProt F1ARL5 200-546).
T4 sequence: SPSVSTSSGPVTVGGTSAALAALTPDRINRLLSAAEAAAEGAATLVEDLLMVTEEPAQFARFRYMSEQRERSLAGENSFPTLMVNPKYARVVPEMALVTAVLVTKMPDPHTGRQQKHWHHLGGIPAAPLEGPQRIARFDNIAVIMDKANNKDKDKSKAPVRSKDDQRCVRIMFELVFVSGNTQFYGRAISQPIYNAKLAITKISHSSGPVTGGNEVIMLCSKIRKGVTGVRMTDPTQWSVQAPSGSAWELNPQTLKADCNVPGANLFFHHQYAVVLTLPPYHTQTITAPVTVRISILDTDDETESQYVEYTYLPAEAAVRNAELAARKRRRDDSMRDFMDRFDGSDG

In assay [5] the target is T5, GST-Aq-NF-kB (Amphimedon queenslandica, UniProt A9Y5G7 2-389).
T5 sequence: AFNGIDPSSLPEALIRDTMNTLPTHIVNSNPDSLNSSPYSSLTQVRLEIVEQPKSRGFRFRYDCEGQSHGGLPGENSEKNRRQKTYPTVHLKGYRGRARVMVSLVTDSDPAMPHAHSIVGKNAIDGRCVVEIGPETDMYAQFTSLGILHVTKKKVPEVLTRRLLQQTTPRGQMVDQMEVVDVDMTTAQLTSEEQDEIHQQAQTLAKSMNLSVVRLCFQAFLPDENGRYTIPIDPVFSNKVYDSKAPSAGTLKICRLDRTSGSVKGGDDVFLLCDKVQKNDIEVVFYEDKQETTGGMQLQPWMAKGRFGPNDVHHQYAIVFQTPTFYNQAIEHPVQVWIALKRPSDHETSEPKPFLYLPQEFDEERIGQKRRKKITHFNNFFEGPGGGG

Assay [6] has as its target GST-Hu-p50 (Homo sapiens, UniProt P19838 7-356).

17 sequences from paper PMC5700166 can be followed below.

Residue numbers refer to the chain shown, from its start.

Chain of GST-Hu-p50 (P19838 7-356): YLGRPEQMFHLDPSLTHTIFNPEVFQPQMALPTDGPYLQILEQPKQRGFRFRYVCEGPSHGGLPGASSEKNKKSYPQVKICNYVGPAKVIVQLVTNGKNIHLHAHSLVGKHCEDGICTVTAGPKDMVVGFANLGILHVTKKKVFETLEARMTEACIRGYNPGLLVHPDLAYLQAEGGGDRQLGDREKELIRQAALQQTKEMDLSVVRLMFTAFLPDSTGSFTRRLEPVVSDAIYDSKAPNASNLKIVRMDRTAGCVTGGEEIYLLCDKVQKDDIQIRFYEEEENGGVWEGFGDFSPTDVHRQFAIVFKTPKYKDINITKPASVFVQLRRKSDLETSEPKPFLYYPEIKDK

As for “CCGATTAACATCATCCCTCCCCATGATGTTAATCGGGTCTTGATTCGCTTGACGCTGCTG”, the binding signal was 3.84 z-score in assay [1]; 2.72 z-score in assay [2]; 2.58 z-score in assay [3]; 3.09 z-score in assay [4]; 2.55 z-score in assay [5]; 1.83 z-score in assay [6].
For “CCGATTAACATCAAAGGGAATAGTGATGTTAATCGGGTCTTGATTCGCTTGACGCTGCTG”, the binding signal in assay [1] stood at 2.26 z-score; in assay [2] it was 2.76 z-score; in assay [3], 2.94 z-score; in assay [4], 1.98 z-score; in assay [5], 2.54 z-score; in assay [6], 1.25 z-score.
In the case of “CCGATTAACATCAGTCCCACAGATGATGTTAATCGGGTCTTGATTCGCTTGACGCTGCTG”, the binding signal amounted to 1.45 z-score in assay [1], 1.55 z-score in assay [2], 1.95 z-score in assay [5] and 2.52 z-score in assay [6].
In the case of “CCGATTAACATCAGTATGGGAAATGATGTTAATCGGGTCTTGATTCGCTTGACGCTGCTG”, the binding signal in assay [1] is 1.32 z-score; in assay [2], 2.39 z-score; in assay [3], 2.22 z-score; in assay [4], 2.14 z-score; in assay [5] it was 1.79 z-score; in assay [6] it was 1.28 z-score.
On to “CCGATTAACATCAATTCCCATCCTGATGTTAATCGGGTCTTGATTCGCTTGACGCTGCTG”, for which the binding signal in assay [1] was found to be 1.57 z-score; in assay [2] it was 2.99 z-score; in assay [3], 2.59 z-score; in assay [4], 1.43 z-score; in assay [5], 1.94 z-score; in assay [6], 1.57 z-score.
As to “CCGATTAACATCAACGGTGGGAATGATGTTAATCGGGTCTTGATTCGCTTGACGCTGCTG”, the binding signal in assay [1] was found to be 1.12 z-score; in assay [2], 1.46 z-score; in assay [3], 1.15 z-score; in assay [4] it was 2.19 z-score; in assay [5] it was 2.42 z-score; in assay [6], 1.41 z-score.
Turning to “CCGATTAACATCAAAATTTTCCGTGATGTTAATCGGGTCTTGATTCGCTTGACGCTGCTG”, the figures for the binding signal in assay [5] and in assay [6] were 1.74 z-score and 1.66 z-score, respectively.
The sequence “CCGATTAACATCAGGAATGTCCATGATGTTAATCGGGTCTTGATTCGCTTGACGCTGCTG” had a binding signal in assay [5] of 1.06 z-score.
For “CCGATTAACATCATGTTAGGGAATGATGTTAATCGGGTCTTGATTCGCTTGACGCTGCTG”, the binding signal in assay [1] amounted to 1.38 z-score; in assay [2], 3.63 z-score; in assay [3], 2.76 z-score; in assay [4], 1.51 z-score; in assay [5] it was 4.43 z-score; in assay [6] it was 2.03 z-score.
Consider “CCGATTAACATCAGGCAAAACCCTGATGTTAATCGGGTCTTGATTCGCTTGACGCTGCTG”, for which the binding signal in assay [5] was determined as 3.28 z-score.
With “CCGATTAACATCAAACTGGGAAATGATGTTAATCGGGTCTTGATTCGCTTGACGCTGCTG”, the binding signal was 1.13 z-score in assay [1]; 2.35 z-score in assay [2]; 1.79 z-score in assay [3]; 2.64 z-score in assay [4]; 1.06 z-score in assay [5]; 1.62 z-score in assay [6].
For “CCGATTAACATCATATTTTCCCATGATGTTAATCGGGTCTTGATTCGCTTGACGCTGCTG”, the binding signal worked out at 2.18 z-score in assay [1]; 4.42 z-score in assay [2]; 5.61 z-score in assay [3]; 4.34 z-score in assay [4]; 2.52 z-score in assay [5]; 4.15 z-score in assay [6].
For the sequence “CCGATTAACATCACGAAATTTCCTGATGTTAATCGGGTCTTGATTCGCTTGACGCTGCTG”, in assay [5], the binding signal was found to be 1.65 z-score.
Turning to “CCGATTAACATCAAGAAATTCCGTGATGTTAATCGGGTCTTGATTCGCTTGACGCTGCTG”, the figures for the binding signal in assay [5] and in assay [6] were 1.24 z-score and 1.41 z-score, respectively.
For the sequence “CCGATTAACATCACTCTTTTCCCTGATGTTAATCGGGTCTTGATTCGCTTGACGCTGCTG”, the binding signal in assay [1] is 2.32 z-score; in assay [2] it was 3.09 z-score; in assay [3], 4.46 z-score; in assay [4], 2.99 z-score; in assay [5], 2.63 z-score; in assay [6], 1.85 z-score.
Regarding “CCGATTAACATCAGGGGAGTGGATGATGTTAATCGGGTCTTGATTCGCTTGACGCTGCTG”, the binding signal in assay [1] came out at 3.01 z-score; in assay [2], 2.86 z-score; in assay [3], 3.98 z-score; in assay [4], 1.84 z-score; in assay [5] it was 2.85 z-score; in assay [6] it was 2.9 z-score.
Turning to “CCGATTAACATCAGCTAGTCCCTTGATGTTAATCGGGTCTTGATTCGCTTGACGCTGCTG”, the binding signal in assay [1] came out at 3.99 z-score; in assay [2] it was 3.63 z-score; in assay [3], 2.09 z-score; in assay [5], 3.06 z-score; in assay [6] it was 2.73 z-score.
